This excerpt belongs to a sample that is enriched for hits.
Dicer processing: blocks human Dicer maturation of pre-miR-21 | Q9UPY3 | cat-ELCCA pre-miR-21 Dicer processing, chemiluminescence; active compounds read high | z-score at 25 µM | hit rate 6% among 47,000 | AID 1347074; in the data active = z-score above about 3, passing the limit was not always enough;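 note: higher signal means more uncleaved substrate so more Dicer inhibition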
Each line names hits and unclear results; the compound was inactive in the other large screens.

COc1ccc(Nc2nc(N)nc(CN3CCCCC3)n2)cc1	none
COc1ccc(OCC(O)Cn2c(NC3CCCCC3)nc3c2c(=O)n(C)c(=O)n3C)cc1 (centres undefined)	Dicer processing 3.3
COc1ccc(Oc2coc3cc(OC(=O)CCc4ccccc4)ccc3c2=O)cc1	none
COc1ccc(Br)cc1C1Nc2c(C)cccc2-c2cc(C)nn21 (centres undefined)	none
CCCn1c(CCC(=O)O)ccc1-c1cccs1	Dicer processing 3
O=C(NNS(=O)(=O)c1ccc(Cl)c(Cl)c1)c1sccc1-n1cccc1	none
NS(=O)(=O)c1ccc(CCNCc2cccs2)cc1	Dicer processing 3.1
COc1ccccc1-n1cnc2cc(Nc3nnc(C)c4ccccc34)ccc21	none
COc1ccc(-c2cc3nccc(-c4cc(Cl)ccc4O)n3n2)cc1	none
COc1cc2c(cc1OC)C(C)N(C(=O)c1ccc(Cl)cc1Cl)CC2 (centres undefined)	none
O=C(c1ccccc1)c1cccc(NC(=O)c2c(F)cccc2Cl)c1	none
CCCC(=O)N1c2ccccc2-c2nnc(SC)nc2OC1c1cccnc1 (centres undefined)	none
Cc1c(N)ccc2[nH]c(-c3ccc(N)cc3)nc12	Dicer processing 6.3
COc1cc(C)nc(-n2nc(C)cc2OC)n1	none
CC(=O)Oc1cc2c(C(=O)NC3CCS(=O)(=O)C3)c(C)oc2c2ccccc12 (centres undefined)	none
COC(=O)c1sc(-c2ccc(Cl)cc2)cc1NC(=O)c1cccnc1Oc1ccccc1	none
C=CCN1CCc2c(cc(O)c(O)c2Br)[C@@H](c2ccccc2)C1	none
CCCOc1cccc(C2c3c(oc4ccccc4c3=O)C(=O)N2c2ccccn2)c1 (centres undefined)	none
COc1ccc(O)c(C2=NN3C(C2)c2ccccc2OC3c2ccsc2)c1 (centres undefined)	Dicer processing 5.45
O=C1OC(c2ccccc2)=N/C1=C/c1cccs1	none
Fc1ccc(Cc2cn3cc(-c4ccccc4)nc3s2)cc1	none
CC(=O)NC(=O)/C(C#N)=C/NCc1cccs1	none
N#C/C(=C\Nc1ccc(Cl)cc1)S(=O)(=O)c1ccc(Cl)cc1	none
Cc1cccc(C)c1NC(=O)c1cnc(NC2CCCCC2)cc1C(F)(F)F	none
O=C(O)CCCc1c[nH]c2ccccc12	none
Cc1nnc(N2C(=O)C(O)=C(C(=O)c3cccs3)C2c2ccc(Cl)cc2)s1 (centres undefined)	none
Cc1cccn2cc(-c3cccc(NS(=O)(=O)c4ccc(Br)cc4)c3)nc12	Dicer processing 4.1
Cn1c(=O)c2c(nc(NCCO)n2Cc2cccc(F)c2)n(C)c1=O	none
Cc1c(Cl)cccc1NC(=O)N1CCC(O)CC1	none
Cc1cc(C(F)(F)F)cc(-n2cc(C#N)c(N)n2)n1	none
FC(F)(F)c1cnc(SCc2c(Cl)cccc2Cl)c(Cl)c1	none
Clc1ccc2nc(NC3=NCN(Cc4ccccc4)CN3)oc2c1	none
CCOc1ccc(-c2cnc(NCc3ccc(SC)cc3)n2C)cc1	none
Cc1ccc(C(=O)OCc2cn(Cc3ccccc3)c3ccc([N+](=O)[O-])cc23)cc1	none
COC(=O)c1ccsc1NC(=O)CN1CCN(S(=O)(=O)c2ccc(Cl)cc2)CC1	Dicer processing 3
C#CCSc1n[nH]c(=O)n1-c1ccc(OCc2ccccc2)cc1	none
CC(C)(C)c1cc2nc(C(F)(F)F)cc(NNC(=O)c3ccc(Cl)cc3)n2n1	Dicer processing 5.2
N#Cc1cnn(-c2ccccc2)c1NC(=O)CSc1nnc(-c2ccc(Cl)cc2)o1	none
COC(=O)c1sc(SC)c2c1CC(C)(C)C/C2=N\OC(=O)Nc1ccccc1	none
C=CCC(C)(CC=C)NS(=O)(=O)c1ccc(C)cc1	none
COc1ccc(OCC(=O)N(Cc2cccs2)C2CCS(=O)(=O)C2)cc1 (centres undefined)	none
COc1ccc(-c2c(C)nn3c(-c4ccccc4)cc(C)nc23)cc1OC	none
Cc1nc2nc(C(F)(F)F)[nH]n2c(=O)c1Cc1ccc(Cl)cc1	none
Nc1ccc(Cl)c(-c2nc3ccccc3o2)c1	none
C#CCn1c2ccccc2c2ccccc21	none
CCOC(=O)c1c(C)c2c(=O)[nH]cnc2n1-c1ccccc1	none
COc1ccc2c(c1)-c1nc(C)sc1CC2	none
COc1cc(C2Nc3ccccc3-c3cc(C)nn32)ccc1O (centres undefined)	none
N=C1C(c2nc3ccccc3s2)=C(O)CN1C1CCCCC1	Dicer processing 3.1
C=C(C)Cn1c(NCCCN2CCOCC2)nc2c1c(=O)[nH]c(=O)n2C	none
CC(C)(C)c1cc(Oc2ccc([N+](=O)[O-])cn2)ccc1Oc1ccc([N+](=O)[O-])cn1	none
O=C(CN1C2=NCCN2c2ccccc21)c1cccc2ccccc12	none
O=C(CCc1nc2ccccc2[nH]c1=O)OCc1ccc(Br)cc1	none
CCOC(=O)c1c(O)c2ccccc2n(C)c1=O	none
Cc1cc(C)cc(CC2CC(=O)N(c3ccccc3)C2=O)c1 (centres undefined)	none
Cc1ccc(C(=O)CC(C(=O)O)c2c[nH]c3ccccc23)cc1 (centres undefined)	none
CCOC(=O)/C(C#N)=C/c1csc([N+](=O)[O-])c1	Dicer processing 3.1
CCc1sc(-c2c(C#N)c(N)nc3c2CCCC3)cc1[N+](=O)[O-]	none
CSc1ccccc1NC(=O)c1cc2n(n1)C(C(F)(F)F)CC(c1ccc3c(c1)OCO3)N2 (centres undefined)	none
S=C(N/N=C\c1cccc2ccccc12)Nc1cccc(Cl)c1Cl	Dicer processing 3.77
CCOC(=O)c1cc(-c2ccccc2)sc1NC(=O)CSc1nc2ccccc2[nH]1	none
CC(CO)(CO)NC(=S)Nc1ccc(F)cc1	Dicer processing 5.8
Cc1nnc2n1NC(c1ccc(F)cc1)C(C(=O)Nc1ccc(Br)cc1Cl)S2 (centres undefined)	Dicer processing 3.4
O=C(Nc1cc(Cl)c(-n2cccc2)cc1Cl)c1ccc(C(F)(F)F)cc1	none
O=C(O)c1ccc(Cn2ccc([N+](=O)[O-])n2)cc1	none
Clc1nc(NCCN2CCOCC2)nc(Nc2ccc3c(c2)OCO3)n1	none
O=C(Nc1ccccc1)Nc1cccc(NC(=O)Nc2ccccc2)c1F	none
CC(=O)OC[C@H](OC(C)=O)[C@H](OC(C)=O)[C@@H](O)[C@H]1SC[C@@H](C(=O)N(C)C)N1C(C)=O	none
O=C1c2ccccc2C(=O)N1CN1CCSCC1	none
Cc1ccc(CNc2nc(C)nc(C)c2Oc2ccc(Cl)cc2Cl)cc1	none
COc1ccc(S(=O)(=O)n2c(C)nc3ccccc32)cc1OC	none
CCCOC(=O)C(C)Nc1n[nH]c(=O)[nH]c1=O (centres undefined)	none
COC(=O)Cc1ccc(N2C(=O)c3cccnc3C2=O)cc1	none
O=C(COC(=O)c1cccc(S(=O)(=O)N2CCSCC2)c1)c1ccccc1	none
CCOC(=O)C(O)(NC(=O)c1ccccc1Cl)C(F)(F)F (centres undefined)	none
CCOC(CN(C(=O)c1ccc(C(F)(F)F)cc1)c1ccc(F)cc1)OCC	none
COc1ccc(C2=NN3C(C2)c2cc(OC)ccc2OC3c2cccnc2)cc1 (centres undefined)	Dicer processing 4.8
COc1cc(C2Nc3c(C)cccc3-c3cc(C)nn32)ccc1O (centres undefined)	none
Cc1cccc(NC(c2ccccc2F)c2ccc3cccnc3c2O)n1 (centres undefined)	none
CN(C(=O)c1ccccc1)C(=O)N(C)C(=O)c1ccccc1	none
